Shown are actives, neighbours in structure and some others; about 3.5% of the full set was active somewhere.
FBW7 act = FBW7 E3 ligase activators, primary screen, biochemical, AlphaScreen, human; normalized activity (activation), % at 26.1 µM; AID 1259310, 2017; AlphaScreen FBW7–phospho-cyclin E peptide binding, activator screen; 0.13% of 650,000 active; F-box/WD repeat-containing protein 7 (Homo sapiens), Q969H0; in the data active = normalized activity above about 1.9%;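 also: purified mutant Fbw7 with reduced substrate affinity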
MITF primary = MITF inhibitors, primary screen, biochemical, AlphaScreen, human; AID 1259374, 2018; AlphaScreen MITF homodimerization, bead proximity signal; Microphthalmia-associated transcription factor (Homo sapiens), O75030; inhibition, % at 2.6 µM; 0.91% of 650,000 active; in the data active = inhibition above about 50%;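 also: 0% = vehicle wells with protein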
GPR151 ag = activators of human GPR151, primary screen, cell-based, PathHunter beta-arrestin, luminescence; 1% of 650,000 active; PathHunter beta-arrestin GPR151 cells; G-protein coupled receptor 151 (Homo sapiens), Q8TDV0; activation, % at 11.2 µM; in the data active = activation above about 4.9%;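 also: 0% = median of compound wells and 100% = cells with positive control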
Target sequence (Q8TDV0 whole entry, looked up): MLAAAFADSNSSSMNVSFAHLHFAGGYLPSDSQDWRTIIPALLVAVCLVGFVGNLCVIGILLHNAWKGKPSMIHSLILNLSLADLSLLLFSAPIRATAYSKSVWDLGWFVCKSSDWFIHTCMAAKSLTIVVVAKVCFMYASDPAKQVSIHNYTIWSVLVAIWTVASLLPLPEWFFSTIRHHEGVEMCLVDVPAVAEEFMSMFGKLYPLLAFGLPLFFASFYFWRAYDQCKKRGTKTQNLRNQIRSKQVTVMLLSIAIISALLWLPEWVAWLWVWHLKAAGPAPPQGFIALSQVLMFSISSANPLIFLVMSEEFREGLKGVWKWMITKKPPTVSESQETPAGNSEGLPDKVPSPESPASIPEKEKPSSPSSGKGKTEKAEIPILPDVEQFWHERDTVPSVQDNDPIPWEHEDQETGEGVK
TEAD-YAP block = TEAD-YAP interaction inhibition, primary screen, TEAD-YAP interaction inhibitor project, luminescence, HEK-TIYL cells; TEAD-Gal4/YAP UAS-luciferase luminescence; inhibition, % at 9.12 µM; 1.4% of 640,000 active; in the data active = inhibition above about 32%;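 also: 0% = median of test compound wells and 100% = reference inhibitor wells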
MITF inh conf = MITF inhibitors, retest of hits, confirmation, biochemical, AlphaScreen, triplicate; shares compounds with MITF primary; AlphaScreen MITF homodimerization, biotin/His-MITF beads; inhibition, % at 2.6 µM; 16% of 4,700 active; AID 1259372, 2018;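 active = inhibition above a cutoff derived from the DMSO control wells, cut at about 28% in these data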;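 also: 0% = MITF dimer wells with DMSO only; inhibitors lower the bead chemiluminescence by keeping MITF from dimerizing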
AlphaScreen DR = AlphaScreen optical interference compounds, dose response, counter-screen, biochemical, HTS. AID 1259373, 2018. AlphaScreen optical interference counterscreen, cell-free. IC50, µM. shares compounds with MITF primary. 6% of 480 active; call rule not given here
AS interf ctr = AlphaScreen optical interference compounds, counter-screen for MITF inhibitor project, biochemical, triplicate; shares compounds with MITF primary; LysRS AlphaScreen counterscreen, signal interference; inhibition, % at 2.6 µM; 7.6% of 4,700 active;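 active = inhibition above a cutoff derived from the DMSO control wells, cut at about 30% in these data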
Numbers without * were called inactive.

For CCn1c2ccccc2c2cc(CN3CCN(Cc4cc(OC)c(OC)cc4OC)CC3)ccc21 the results were FBW7 act -0.3, MITF primary 69.2*, GPR151 ag -1.0, TEAD-YAP block -5.6, MITF inh conf 13.2 and AS interf ctr 21.1.
`CN(C)CCCN(CCCN(C)C)Cc1ccc(C(F)(F)F)cc1` gave FBW7 act -0.1, MITF primary 53.6*, GPR151 ag -0.4, TEAD-YAP block -1.7, MITF inh conf -9.3 and AS interf ctr 0.3.
For COc1ccc(-c2noc(N3CCN(c4cccc(C)c4)C(C)C3)n2)cc1 (stereo not given) the results were FBW7 act -0.3, MITF primary 3.6, GPR151 ag 1.0 and TEAD-YAP block -1.4.
COc1ccc(-c2nc(-c3cc(Br)ccc3OC)no2)cc1OC was read as FBW7 act 0.4, MITF primary -10.5, GPR151 ag -0.4 and TEAD-YAP block -4.3.
Screening CCOC(=O)CSc1nn2c(=O)c(C)nnc2s1 returned FBW7 act -0.1, MITF primary 3.0, GPR151 ag -0.9 and TEAD-YAP block -4.4.
`CCOC(=O)c1cc(CC)sc1NC(=O)c1cc([N+](=O)[O-])ccc1Cl` gave FBW7 act -0.1, MITF primary 59.6*, GPR151 ag 3.3, TEAD-YAP block 5.9, MITF inh conf 4.7 and AS interf ctr 6.8.
CCOC(=O)C1=C(C)N=c2s/c(=C\c3cc(OC)c(OC)cc3[N+](=O)[O-])c(=O)n2C1c1ccc(OC)c(OC)c1 (stereo not given) was read as FBW7 act 0.2, MITF primary 6.9, GPR151 ag -0.2 and TEAD-YAP block 8.3.
For CCC(Sc1nc2ccc(Br)cc2c2nc3ccccc3n12)C(=O)NCc1cccnc1 (stereo not given) the results were FBW7 act -0.1, MITF primary 1.9, GPR151 ag -1.0 and TEAD-YAP block -2.1.
`O=C1c2cccnc2C(=O)N1c1ccc(Oc2ccccc2)cc1` gave FBW7 act -0.1, MITF primary 20.9, GPR151 ag 0.5 and TEAD-YAP block -28.6.
`COc1ccc(C(=O)NNC(=O)Cn2cnc3c2c(=O)n(C)c(=O)n3C)cc1` gave FBW7 act -0.1, MITF primary -10.2, GPR151 ag -0.4 and TEAD-YAP block -4.8.
Screening C/C(CC12CC3CC(CC(C3)C1)C2)=N\NC(N)=O returned FBW7 act 0.2, MITF primary 53.4*, GPR151 ag 1.7, TEAD-YAP block -7.4, MITF inh conf 1.0 and AS interf ctr -1.8.
`COc1ccc(CN2CCC(N3CC(C)OC(C)C3)CC2)cc1OC` (stereo not given) gave FBW7 act -0.1, MITF primary 62.8*, GPR151 ag -0.2, TEAD-YAP block 1.1, MITF inh conf -7.1 and AS interf ctr 0.8.
`O=C(COc1ccccc1F)OCCN1CCCC1` gave FBW7 act 0.5, MITF primary 56.9*, GPR151 ag -0.9, TEAD-YAP block -7.6, MITF inh conf 5.5 and AS interf ctr 5.7.
C=CCc1cc(C)ccc1OCCCN1CC(C)OC(C)C1 (stereo not given) was read as FBW7 act 0.3, MITF primary 53.4*, GPR151 ag -0.7, TEAD-YAP block -15.0, MITF inh conf 2.1 and AS interf ctr -1.0.
`Cn1c(=O)c2sccc2n2c(CCCC(=O)NCCCN3CCCC3=O)nnc12` gave FBW7 act 0.1, MITF primary 15.5, GPR151 ag -2.6 and TEAD-YAP block 1.9.
COc1ccc2nc(NC(=O)c3sc4ccccc4c3Cl)sc2c1 was read as FBW7 act -0.1, MITF primary -7.8, GPR151 ag -0.4 and TEAD-YAP block -9.0.
Screening CCN1CCN(CCOc2cccc(Oc3ccccc3)c2)CC1 returned FBW7 act -0.1, MITF primary 73.7*, GPR151 ag 1.0, TEAD-YAP block -0.4, MITF inh conf 6.6 and AS interf ctr 10.5.
